# Compound activity (PubChem BioAssay)
# HT1080NT lethal = kills 2HG-producing HT-1080-NT fibrosarcoma cells | HT-1080-NT fibrosarcoma viability, CellTiter-Glo ATP luminescence, 48 h | Potency, µM (top dose mostly 46.1 µM), most hits filed as cytotoxic | 360,000 compounds, 1.6% hits | AID 686970;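 note: NT is the 2HG producing partner of a matched IDH1 knockdown line; nearly all actives have a fitted effect of over 55% in size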
#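 HT-1080-NT fibrosarcoma cells (2HG-overproducing), 750 cells/well in RPMI with 5% FBS, dosed after 2 h and incubated 48 h at 37C. CellTiter-Glo luminescence normalized to DMSO and no-cell wells; concentration-response curves fitted and classed.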
# TDP1 cell noCPT = qHTS for Inhibitors of human tyrosyl-DNA phosphodiesterase 1 (TDP1): qHTS in cells in absence of CPT; DT40 Tdp1-/- hTDP1 cells, no CPT, ATP luminescence, 48 h; Potency, µM (series often up to 46.2 µM), most hits filed as inhibitors; 420,000 compounds, 15% hits; AID 686978, 2013; note: nearly all actives have a fitted effect of over 55% in size
#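 Growth kinetics read by CellTiter-Glo luminescence after ≥48 hr at 37 °C. Cells: DT40 Tdp1-/- stably carrying human TDP1, 400 per well, compound exposure in the absence of CPT (DMSO vehicle).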
# TDP1 cell CPT = DT40-hTDP1 cell growth loss with CPT; chicken DT40 Tdp1-/-;hTDP1 cells + 20 nM CPT, ATP luminescence, 48 h; Potency, µM (top dose mostly 46.2 µM), hits mostly inhibitors; 420,000 compounds, 12% hits; AID 686979; note: nearly all actives have a fitted effect of over 55% in size
#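 Cell growth measured by CellTiter-Glo luminescence after a minimum 48 h, 37 C compound exposure with 20 nM CPT in Tdp1-knockout DT40 cells stably expressing hTDP1, seeded 400/well; qHTS titration format.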
# IL-1B inflam inh = inflammasome signaling inhibition, IL-1 beta readout | THP-1 LPS/ATP IL-1B secretion, AlphaLISA, 16 h; stronger effect = lower value | activity change, % at 57.5 µM | 360,000 compounds, 4.7% hits | AID 743279; in the data active = activity change below about -50%; inconclusive = mostly about -30% to -49%
#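 THP-1 cells pretreated 1 hr with compounds (up to 57.5 uM final), then stimulated with LPS (250 ng/mL final) plus ATP (1.25 mM final); secreted IL-1B measured by AlphaLISA after 16 hr, decreased signal indicating inhibition.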
# HT1080 IDH1KD tx = toxicity to HT-1080 IDH1 knockdown cells (counter line); HT-1080 IDH1 knockdown viability, ATP luminescence, 48 h; Potency, µM (highest dose often 46.1 µM), actives largely listed as cytotoxic; 360,000 compounds, 2% hits
#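 Knockdown cells (IDH1KD HT-1080) received compounds 2 h after plating at 750 cells/well and were kept 48 h at 37 °C in 5% FBS RPMI. A CellTiter-Glo luminescence read gave % activity for curve fitting.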
# Hits are given with their value; - = inactive; ? = inconclusive; . = no result given; [ ] = another dose, or the depositor's remark. This is a sample that favours compounds with a hit; in the whole collection about 19% have one here. Unless noted, calls come from the whole dose curve; as a rule, active = well fitted curve in the direction sought with a large enough effect; inconclusive = small, poorly fitted or top-dose-only effect, or another doubt; inactive = no such curve, though single readings can be large; an effect the other way counts as inactive or inconclusive.
SMILES,HT1080NT lethal,TDP1 cell noCPT,TDP1 cell CPT,IL-1B inflam inh,HT1080 IDH1KD tx
Cc1cc(/C=C2/NC(=O)NC2=O)c(C)n1-c1ccc(N2CCOCC2)cc1,-,?,?,-,-
COc1ccc2c(c1)C(=O)C(=O)N2CCS(=O)(=O)c1ccccc1,-,2.3µM,7.3µM,-,-
CC[C@]12c3[nH]c4ccc(OC)cc4c3CCN1C(=O)C(CC(=O)NCC13CC4CC(CC(C4)C1)C3)C[C@@H]2C(=O)N1CCN(C(=O)c2ccco2)CC1 (some centres undefined),-,8.2µM,12µM,-55,?
CC(C)C(=O)N1CCC2(CC1)Oc1ccc(Cl)cc1C(=O)C21CC(c2ccc(Cl)cc2)=NO1 (centres undefined),-,-,?,-,-
O=C1OC[C@@H]2CCCN2C(=O)[C@H](CC(=O)N(CCO)Cc2ccccc2)C/C=C\CC[C@H]1Cc1ccc(F)cc1,-,?,23.1µM,-,-
CCCCCN(C(=O)CCC(=O)OCC(=O)c1c(C)cc(C)cc1C)c1c(N)n(CCCC)c(=O)[nH]c1=O,-,?,?,-77,-
C=CC[C@@H](CC(=O)N[C@@H](CO)Cc1ccccc1)C(=O)N[C@H](COC(=O)[C@@H](CC=C)Cc1ccc(F)cc1)C(C)(C)C,?,-,16.4µM,-,-
Cc1sc2ncn(CC(=O)Nc3ccc(C(F)(F)F)cc3)c(=O)c2c1S(=O)(=O)N1CCN(C)CC1,.,1.3µM,?,.,.
CC(=O)Nc1ccc(C(=O)Nc2ccc3c(c2)N(C2CCCC2)C(=O)c2ccccc2S3)cc1,.,16µM,21µM,.,.
CC1CCC(C(C)C)C(OC(=O)Cn2c(-c3ccc(Cl)cc3)[n+](C)c3ccccc32)C1 (centres undefined),5.8µM,2.1µM,2.3µM,-91,5.8µM
COCC1CCN(C(=O)C2CCC(=O)N(Cc3cccc(F)c3)C2)CC1 (centres undefined),-,-,-,-,-
Cc1ccc(NC(=O)CN2CCN(S(=O)(=O)c3ccc(C(C)C)cc3)CC2)cc1F,.,?,21µM,.,.
O=C(NC(=S)Nc1nc(-c2ccccc2)cs1)c1cccs1,-,-,-,-,-
COc1ccc(C)cc1NC(=O)CN1CCN(S(=O)(=O)c2ccc(F)cc2)CC1,-,?,?,-,-
O=C(NNC(=O)c1ccc(Cl)cc1Cl)Nc1ccccc1,-,-,-,-,-
Cc1ccc(Cc2c(-c3ccccc3)nc3c4ccccc4ccn23)cc1,-,21µM,23µM,-,-
Cc1ccc(Nc2c(F)cccc2Cl)c(CC(=O)O)c1,.,-,-,.,.
O=C(N/C=N/OCc1ccc(Cl)cc1Cl)NOCc1ncc(C(F)(F)F)cc1Cl,?,14.6µM,?,-,25.9µM
O=C(CCCc1ccccc1)Nc1ccnn1C1CCN(Cc2ccccc2F)CC1,-,20.6µM,23.1µM,-,-
CCCCN1CCc2c(c3ccccc3n2Cc2ccccc2)C1,?,23µM,16µM,-,?
O=C(OCn1ncc(Cl)c(Cl)c1=O)c1cccc(C(F)(F)F)c1,?,3.3µM,?,-101,21µM
CCn1c2ccccc2c2cc(/C=N/NC(=O)c3cc(O)cc(O)c3)ccc21,?,?,-,-106,?
c1ccc(CNc2nc(NCCOc3ccccc3)c3sccc3n2)cc1,?,16.4µM,23.1µM,.,?
CCCn1nc(NC(=O)c2ccco2)c2cc3ccccc3nc21,-,15µM,23µM,-,-
COc1ccc(S(=O)(=O)NCCc2csc(-c3ccc(F)cc3)n2)cc1F,.,25.9µM,23.1µM,.,.
SMILES,HT1080NT lethal,TDP1 cell noCPT,TDP1 cell CPT,IL-1B inflam inh,HT1080 IDH1KD tx
O=C(c1ccc(Oc2ccc([N+](=O)[O-])cc2Cl)cc1)N1CCCC1,-,?,?,-,-
C=C1CCC[C@]2(C)C[C@H]3OC(=O)C(CNC(C)CC)[C@H]3CC12 (some centres undefined),?,?,?,-96.2,?
CCOc1ccc(-n2c(SCC(=O)Nc3ccc(C(=O)O)cc3)nc3ccccc3c2=O)cc1,-,-,-,-,-
COc1ccc(NC(=O)C2Cc3c(-c4cccc(C(C)=O)c4)ccnc3O2)cn1 (centres undefined),?,2.9µM,2.6µM,-,3.3µM
O=C(NCc1ccc(F)cc1)OC1CC2CC1[C@H]1CCCCN1C2=O (some centres undefined),-,-,-,-,-
Cc1ccc2cc(CN(CC3CCCO3)C(=S)Nc3ccccc3)c(=O)[nH]c2c1C (centres undefined),?,2.6µM,2.9µM,-53,?
c1csc(CNc2ccn3nc(-c4ccc(OCCN5CCOCC5)cc4)cc3n2)c1,?,16µM,21µM,-,?
CCc1cccc(C)c1NC(=O)C1CC(=O)N(C2CCCC2)C1 (centres undefined),-[9.24 µM],-,-,-,-
Cc1cccc(Cn2c(CNC(=O)c3ccccc3)nc3ccccc32)c1,.,?,-,.,.
CN(c1ccccc1)S(=O)(=O)c1cccc(C(=O)OCC(=O)Nc2ccc3[nH]c(=O)[nH]c3c2)c1,-,-,-,-,-
COc1cccc(-c2csc(N3CCN(C(=O)Nc4ccccc4Cl)CC3)n2)c1,-,?,?,-,-
COc1ccc(O)c(/C=N/NC(=O)c2ccc(CSc3nc(C)cc(C)n3)cc2)c1,?,2.91µM,4.61µM,-,?
COc1ccccc1N1CCN(CC(=O)Nc2c(C)n[nH]c2C)CC1,-,-,-,-,-
O=C(c1ccc2c(c1)OCO2)C1CCCN(Cc2cccc(C(F)(F)F)c2)C1 (centres undefined),-,-,?,-,-
O=C(C[C@@H]1C/C=C\C[C@H](NC(=O)OCC2c3ccccc3-c3ccccc32)C(=O)OC[C@@H]2CCCN2C1=O)N[C@@H](CO)Cc1ccccc1,-,18µM,18µM,-,-
CC(C)NC(=O)Cn1nnc(-c2ccccc2)c1COc1ccc2ccccc2c1,-,?,15µM,-,-
COc1cc(/C=C/C(=O)OCC(=O)N(CC(C)C)c2c(N)n(Cc3ccccc3)c(=O)[nH]c2=O)ccc1O,-,?,?,-,?
Cc1noc(/C=C/c2ccccc2F)c1S(=O)(=O)N1CCC(C(=O)N2CCN(C)CC2)CC1,?,?,?,-,?
C[C@@H](C(=O)NCc1ccco1)N1C(=O)N2CCc3c([nH]c4ccccc34)[C@@]2(C)C1=O,-,?,?,-,-
CCC(=O)Nc1ccccc1-c1nc2ccccc2n(C(C)C(=O)Nc2ccc(OC)cc2)c1=O (centres undefined),.,15µM,?,.,.
CSc1ccc(S(=O)(=O)NCC(=O)OC2CCOC2=O)cc1[N+](=O)[O-] (centres undefined),-,-,-,-68,-
COc1ccc(CCNC(=O)C/C(C)=N/NC(=O)c2ccc([N+](=O)[O-])cc2Cl)cc1OC,-,-,-,-,-
CCc1nc2c(OCc3ccccc3)cccn2c1N(C)C(C)=O,?,-,-,-,-
CC1CCc2c(ccc3ccccc23)C1=O (centres undefined),-,-,-,-,-
COc1ccc(N2CCN(CCCNC(=O)C3CCC(CNc4nc(=S)[nH]c5ccccc45)CC3)CC2)cc1 (centres undefined),-,23µM,?,-,-
c1ccc(Nc2nc3ccccc3n3cnnc23)cc1,-,-,-,-,-
